Assay [1] addresses ATP-dependent 6-phosphofructokinase (Trypanosoma brucei brucei) (UniProt O15648). Briefly: qHTS Assay to Find Inhibitors of T. brucei phosphofructokinase: hit validation (AID 492961). Note: potency is the fitted concentration of half-maximal effect. In a few lines:
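PFK 1.25 nM, F6P 0.5 mM, ATP 0.1 mM, MgCl2 5 mM, 0.1 M TEA pH 8.0, Tween20 0.01%, BSA 0.1%; 45 min RT. ADP-Glo two-step detection, luminescence. qHTS titration; curve fitting with curve-class categorization.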

The target of assay [2] is Luciferin 4-monooxygenase (Photinus pyralis) (UniProt P08659). In words: Biochemical firefly luciferase enzyme assay for NPC (AID 624030).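 Note: purified P. pyralis luciferase at 10 nM with luciferin and ATP substrate; 0% = DMSO and -100% = full luciferase inhibition by PTC124 control; nearly all actives have a fitted effect of over 70% in size.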 Put shortly: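 Counter-screen for direct inhibition of the luciferase enzyme by approved-drug library compounds, run at 10 nM enzyme in 50 mM Tris acetate (final). Luminescence was read within 5 min of enzyme-buffer addition and normalized to PTC124 versus DMSO (0%).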

The nature of assay [3]: S16 Schwann cell PMP22 intronic element beta-lactamase assay (AID 624044; calls by dose curve; note: nearly all actives have a fitted effect of over 15% in size; note: potency is the fitted concentration of half-maximal effect;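 for ratio activity, negative = inhibition: 0% = DMSO and -100% = potassium clavulanate positive control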). The note with it: S16 rat Schwann cells, PMP22 element beta-lactamase FRET, 24 h; ratio activity, negative = inhibition: at 38.3 µM (top of the series). In a few lines: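 Rat S16 Schwann cells with beta-Lac driven by a PMP22 intronic element, compound-treated 24 h at 37 °C. LiveBLAzer FRET B/G read: 460 nm normalized to potassium clavulanate vs DMSO; 535 nm FRET as viability; concentration-effect curves classified.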

Assay [4] can be described thus: qHTS profiling for inhibitors of Plasmodium falciparum proliferation (AID 504749).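 For activity, negative = inhibition: 0% = DMSO vehicle and full inhibition = artemisinin control.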 For all read-outs here: nearly all actives have a fitted effect of over 60% in size. Note: potency is the fitted concentration of half-maximal effect. The note with it: P. falciparum in erythrocytes, SYBR Green DNA, 72 h; for activity, negative = inhibition: at 28.7 µM (top of the series). Put shortly: (§1)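 P. falciparum-infected erythrocytes (0.3% parasitemia, 2.5% hematocrit final) were exposed to compounds for 72 h at 37 C in 5% CO2, then lysed with SYBR Green buffer overnight at room temperature; parasite DNA fluorescence was normalized to artemisinin and DMSO controls.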
On the technique in general: qHTS replaces the single test concentration by a dilution series.

Assay [5] concerns CP185. The assay is described as above. The note with it: P. falciparum in erythrocytes, SYBR Green DNA, 72 h; series mostly up to 28.7 µM. In a few lines: as §1
Assay [6] deals with CP192. Described as above. The note with it: P. falciparum in erythrocytes, SYBR Green DNA, 72 h; series mostly up to 28.7 µM. In a few lines:
as §1

Assay [7] deals with CP211. The assay is described as above. The note with it: P. falciparum in erythrocytes, SYBR Green DNA, 72 h; series mostly up to 28.7 µM. Put shortly: as §1
Assay [8] relates to CP238. Described as above. The note with it: P. falciparum in erythrocytes, SYBR Green DNA, 72 h; series mostly up to 28.7 µM. Put shortly: as §1
Assay [9] concerns CP262. Described as above. The note with it: P. falciparum in erythrocytes, SYBR Green DNA, 72 h; series mostly up to 28.7 µM. Put shortly:
as §1

Assay [10] concerns CP269. The assay is described as above. The note with it: P. falciparum in erythrocytes, SYBR Green DNA, 72 h; series mostly up to 28.7 µM. In a few lines:
as §1

The subject of assay [11] is CP286. The assay is described as above. The note with it: P. falciparum in erythrocytes, SYBR Green DNA, 72 h; series mostly up to 28.7 µM. In a few lines: as §1
The test system of assay [12] is CP305. The description is as above. The note with it: P. falciparum in erythrocytes, SYBR Green DNA, 72 h; series mostly up to 28.7 µM. In a few lines:
as §1

Assay [13] deals with CP315. The description is as above. The note with it: P. falciparum in erythrocytes, SYBR Green DNA, 72 h; series mostly up to 28.7 µM. Put shortly: as §1
Assay [14] concerns CP325. The assay is described as above. The note with it: P. falciparum in erythrocytes, SYBR Green DNA, 72 h; series mostly up to 28.7 µM. Put shortly: as §1
Assay [15] concerns Dd2. The description is as above. The note with it: P. falciparum in erythrocytes, SYBR Green DNA, 72 h; series mostly up to 28.7 µM. Put shortly:
as §1

For assay [16], the system named is FAB9. Described as above. The note with it: P. falciparum in erythrocytes, SYBR Green DNA, 72 h; series mostly up to 28.7 µM. In a few lines:
as §1

Assay [17] relates to N140. The description is as above. The note with it: P. falciparum in erythrocytes, SYBR Green DNA, 72 h; series mostly up to 28.7 µM. Put shortly:
as §1

In assay [18] the test system is PC49. Described as above. The note with it: P. falciparum in erythrocytes, SYBR Green DNA, 72 h; series mostly up to 28.7 µM. In a few lines: as §1
In assay [19] the test system is HB3. The description is as above. The note with it: P. falciparum in erythrocytes, SYBR Green DNA, 72 h; series mostly up to 28.7 µM. Put shortly: as §1
In assay [20] the test system is JCK. The assay is described as above. The note with it: P. falciparum in erythrocytes, SYBR Green DNA, 72 h; series mostly up to 28.7 µM. In a few lines: as §1

SMILES strings stand for the structures. Results filed as inconclusive are left out. Unmarked numbers belong to inactive results. Activity calls are given as the source filed them. Unless noted, calls come from the whole dose curve; as a rule, active = well fitted curve in the direction sought with a large enough effect; inconclusive = small, poorly fitted or top-dose-only effect, or another doubt; inactive = no such curve, though single readings can be large; an effect the other way counts as inactive or inconclusive.

ATP-dependent 6-phosphofructokinase (Trypanosoma brucei brucei), sequence (O15648 whole entry, looked up): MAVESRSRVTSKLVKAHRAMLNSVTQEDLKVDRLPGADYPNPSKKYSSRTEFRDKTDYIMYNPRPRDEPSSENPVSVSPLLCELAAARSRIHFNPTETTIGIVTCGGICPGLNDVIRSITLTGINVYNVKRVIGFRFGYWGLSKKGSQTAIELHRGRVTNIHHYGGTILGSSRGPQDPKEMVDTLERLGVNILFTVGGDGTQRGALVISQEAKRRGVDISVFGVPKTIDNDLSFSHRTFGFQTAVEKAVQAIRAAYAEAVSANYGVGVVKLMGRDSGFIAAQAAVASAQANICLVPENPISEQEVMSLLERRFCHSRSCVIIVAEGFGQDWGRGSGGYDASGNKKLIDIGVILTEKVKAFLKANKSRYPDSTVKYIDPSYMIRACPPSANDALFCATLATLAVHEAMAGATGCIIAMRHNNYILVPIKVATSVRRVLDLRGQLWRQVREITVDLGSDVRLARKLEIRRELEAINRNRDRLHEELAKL
Luciferin 4-monooxygenase (Photinus pyralis), sequence (P08659 whole entry, looked up): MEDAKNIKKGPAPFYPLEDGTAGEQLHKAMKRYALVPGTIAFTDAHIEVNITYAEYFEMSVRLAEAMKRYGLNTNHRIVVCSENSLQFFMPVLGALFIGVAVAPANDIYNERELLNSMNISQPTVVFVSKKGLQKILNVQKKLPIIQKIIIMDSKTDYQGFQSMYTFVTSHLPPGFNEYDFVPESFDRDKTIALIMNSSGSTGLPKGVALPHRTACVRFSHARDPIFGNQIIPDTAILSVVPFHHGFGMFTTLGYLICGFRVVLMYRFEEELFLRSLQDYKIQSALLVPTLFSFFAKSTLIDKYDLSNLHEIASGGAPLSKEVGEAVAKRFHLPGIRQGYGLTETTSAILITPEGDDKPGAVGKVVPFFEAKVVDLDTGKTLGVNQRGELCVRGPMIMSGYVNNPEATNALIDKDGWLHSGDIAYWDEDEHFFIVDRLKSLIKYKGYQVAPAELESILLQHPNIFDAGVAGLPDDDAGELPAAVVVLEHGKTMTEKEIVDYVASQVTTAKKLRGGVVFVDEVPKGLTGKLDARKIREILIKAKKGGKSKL

`CCOC(=O)C(CCc1ccccc1)NC(C)C(=O)N1Cc2cc(OC)c(OC)cc2CC1C(=O)O` (stereo not drawn): the Potency entry in assay [1], in assay [2], in [3], in [5], in assay [6] and in assay [7] was “inactive” each time. Further, the Potency entry in assay [8], in assay [9], in assay [10], in assay [11], in assay [12] and in assay [13] was “inactive” throughout. Further, the Potency result in [14], in [15] and in assay [16] was “inactive” each time. Moreover, the activity, negative = inhibition was -6.17% in assay [4] (parasite line A) and -28.7% in [4] (parasite line B). Also, the values for the Potency in assay [17] and in assay [18] were 3550 nM (active) and 11200 nM (active), respectively.

In the case of `CCC(C(=O)C(C)C(O)C(C)CCc1ccc(C)c(O)c1C(=O)O)C1OC(CC)(C2CC[C@@](O)(CC)C(C)O2)CC1C` (stereo partly drawn), the Potency entry in assay [1] and in [2] was “inactive” each time. Also, the Potency is 6300 nM (active) in assay [3]; 794 nM (active) in assay [4] (parasite line A); 1120 nM (active) in assay [4] (parasite line B); 1120 nM (active) in [5]; 536 nM (active) in assay [7]; 1000 nM (active) in [8]. Moreover, the Potency in assay [9] is 953 nM (active); in assay [10], 757 nM (active); in assay [11], 631 nM (active); in assay [12] it was 675 nM (active); in [13], 849 nM (active); in [14], 953 nM (active). The Potency in assay [15] is 794 nM (active); in assay [16], 2000 nM (active); in [19], 631 nM (active); in assay [20], 8910 nM (active); in assay [17], 562 nM (active); in assay [18] it was 2000 nM (active).

As for `CC(=O)CC(c1ccccc1)C1C(=O)Oc2ccccc2C1=O` (stereo not drawn), the Potency result in assay [1], in assay [2], in assay [3], in assay [5], in [6] and in [7] was “inactive” each time. Also, the Potency result in [8], in assay [9], in assay [10], in [11], in [12] and in [13] was “inactive” each time. Further, the Potency result in [14], in assay [15], in assay [16], in assay [19], in assay [20] and in assay [17] was “inactive” throughout. For the same molecule, in assay [18], the Potency entry was “inactive”. For the same molecule, the activity, negative = inhibition in [4] (parasite line A) was 13.7%; in [4] (parasite line B), 9.27%.

With `Nc1nc2[nH]cc(CCc3ccc(C(=O)NC(CCC(=O)O)C(=O)O)cc3)c2c(=O)[nH]1` (stereo not drawn), the Potency entry in assay [1] and in assay [2] was “inactive” in each case. The Potency in [4] (parasite line A) is 126 nM (active); in [4] (parasite line B), 199 nM (active); in assay [6], 9530 nM (active); in [7], 3790 nM (active); in [8], 11200 nM (active); in assay [9] it was 426 nM (active). Moreover, the Potency in [13] was 953 nM (active); in assay [15], 5010 nM (active); in assay [16], 316 nM (active); in assay [19], 70.8 nM (active); in assay [20], 5620 nM (active); in assay [17], 3160 nM (active). In addition, the Potency in assay [18] is 562 nM (active).

Consider `NC(C(=O)O)C(O)c1ccc(O)c(O)c1` (stereo not drawn), for which the figures for the Potency in assay [1], in assay [4] (parasite line A) and in assay [17] were 4470 nM (active), 14100 nM (active) and 12600 nM (active), respectively. In addition, the Potency result in assay [3], in assay [13], in [20] and in [18] was “inactive” throughout.

With `C=C1/C(=C\C=C2/CCC[C@]3(C)[C@@H]([C@H](C)/C=C/[C@@H](O)C4CC4)CC[C@@H]23)C[C@@H](O)C[C@@H]1O`, the Potency result in assay [1], in assay [2], in assay [3], in assay [5], in assay [6] and in assay [7] was “inactive” in each case. The Potency entry in [8], in assay [9], in assay [10], in assay [11], in assay [12] and in [13] was “inactive” each time. Besides, the Potency result in [14], in assay [15], in assay [16], in assay [19], in assay [20] and in assay [17] was “inactive” each time. For the same molecule, the Potency result in assay [18] was “inactive”. The activity, negative = inhibition was -4.72% in assay [4] (parasite line A) and -23.6% in assay [4] (parasite line B).

The values are drawn from PubChem BioAssay (NCATS).
